Rows were chosen to be rich in hits. Some 1.2% of all compounds tested hit in one or more screens of this group.
gsp antag: antagonizes gsp, the McCune-Albright syndrome mutation; gsp-mutant cells, cAMP HTRF, 30 min; Potency, µM (top dose mostly 76.9 µM), without a hit: at the highest dose activity change, negative = inhibition, actives largely listed as inhibitors; hit rate 0.4% among 340,000; calls by dose curve; cell line not stated here;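 note: intracellular cAMP measured with PDE inhibitor Ro 20-1724 present during compound exposure; potency is the fitted concentration of half-maximal effect; % is set by controls: 0 for no effect and ±100 for the full control effect; nearly all actives have a fitted effect of over 65% in size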
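Measurement of cellular cAMP by homogeneous time-resolved fluorescence following a 30 min compound exposure at 37C. The PDE inhibitor […] was present throughout; the assay buffer was DPBS with 0.05% BSA and 0.005% Tween 20.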
RXFP1 agonist: agonists of human relaxin receptor RXFP1. Q9HBX9. hit rate 0.3% among 370,000. Potency, µM (top dose mostly 57.5 µM), for the others: at the top dose activation, hits mostly activators. HEK293T-RXFP1 cAMP TR-FRET, 30 min; response scale: percent of porcine relaxin response, buffer zero. AID 2676; active = well fitted activation curve with a large enough effect; inconclusive = small, poorly fitted or top-dose-only effect; note: potency is the fitted concentration of half-maximal effect; % is set by controls: 0 for no effect and ±100 for the full control effect; nearly all actives have a fitted effect of over 60% in size
Target sequence (Q9HBX9 whole entry, looked up): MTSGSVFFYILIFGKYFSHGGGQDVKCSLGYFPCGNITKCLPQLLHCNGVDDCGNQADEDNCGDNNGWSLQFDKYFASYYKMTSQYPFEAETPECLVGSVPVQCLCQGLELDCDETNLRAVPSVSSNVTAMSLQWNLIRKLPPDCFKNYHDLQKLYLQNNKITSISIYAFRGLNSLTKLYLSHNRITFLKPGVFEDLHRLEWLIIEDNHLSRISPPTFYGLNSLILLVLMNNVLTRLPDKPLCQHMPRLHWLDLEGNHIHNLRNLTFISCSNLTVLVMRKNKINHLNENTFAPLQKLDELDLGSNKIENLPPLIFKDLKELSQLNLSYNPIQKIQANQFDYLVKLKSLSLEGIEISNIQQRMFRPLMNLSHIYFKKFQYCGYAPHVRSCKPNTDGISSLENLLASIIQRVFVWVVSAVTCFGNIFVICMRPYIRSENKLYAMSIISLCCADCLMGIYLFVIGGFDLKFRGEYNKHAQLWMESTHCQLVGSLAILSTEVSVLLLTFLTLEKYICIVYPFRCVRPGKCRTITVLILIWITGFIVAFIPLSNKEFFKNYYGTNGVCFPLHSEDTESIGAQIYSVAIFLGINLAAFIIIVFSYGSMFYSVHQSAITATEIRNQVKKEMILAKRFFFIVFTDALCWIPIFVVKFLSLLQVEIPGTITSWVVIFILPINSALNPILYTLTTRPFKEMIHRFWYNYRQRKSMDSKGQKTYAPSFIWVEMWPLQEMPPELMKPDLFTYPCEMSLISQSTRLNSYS
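cAMP rise read by TR-FRET after 30 min, 37C compound exposure (up to 58 uM) in RXFP1-transfected HEK293 cells with Ro 20174 present. EC50 from Hill-equation fits, with 29 nM porcine relaxin as 100% and buffer as basal.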
gsp agonist: gsp mutant agonism. gsp mutant cells, cAMP HTRF, 30 min. Potency, µM (highest dose often 76.9 µM), for the others: at the highest dose activation (cAMP increase), actives largely listed as activators. hit rate 0.13% among 340,000. AID 624287; active = well fitted activation curve with a large enough effect; inconclusive = small, poorly fitted or top-dose-only effect, or another doubt; inactive = no such curve, though single readings can be large or run the other way; cell line not stated here;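 note: phosphodiesterase inhibitor Ro 20-1724 added with compounds to block cAMP breakdown; potency is the fitted concentration of half-maximal effect; nearly all actives have a fitted effect of over 60% in size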
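Cells stably selected in G418 were plated at 2000/well, grown 16-24 hr, then given compounds in DMSO with the PDE inhibitor […] (300 uM solution added) for 30 min at 37C; cAMP was read by HTRF.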
pAkt inh: blocks phosphorylation of Akt; Neuro2A IGF-stimulated pAkt S473 HTRF, 20 min; hits give low values; activity change, % for hits at 50 µM; hit rate 0.32% among 360,000; in the data active = activity change below about -80%; inconclusive = mostly about -51% to -80%; note: % is set by controls: 0 for no effect and ±100 for the full control effect
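Neuro2A cells in DMEM with 0.5% FBS, overnight at 37 deg C, given compound at single 50 µM final, then IGF (6 nM final) for 20 min at 37 deg C. Lysed; phospho-Akt Ser473 by HTRF after 24 h, 665/615 ratio.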
RXFP1 antagonist: blocks the human relaxin receptor RXFP1. activity change, negative = inhibition, % at 57.5 µM. AID 1259400. Q9HBX9. HEK293-RXFP1, relaxin-stimulated cAMP HTRF, 30 min; hits give low values. hit rate 0.59% among 350,000;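 active = activity change of -60% or lower, but not beyond a set lower limit; inconclusive = change between -60% and -40%, or beyond the set limit; inactive = change above -40%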; note: % is set by controls: 0 for no effect and ±100 for the full control effect
* marks the source's active call; other numbers are inactive results; ! = a repeat was not active; [ ] = dose if it differs, or a comment.

Results for CCS(=O)(=O)N1CCc2cc(C(=O)NCc3ccccc3OC)ccc21 ?
RXFP1 agonist: -4%

How did CC1(C)CC(C(CC(=O)N2CCCC2)Cc2ccccc2)CCO1 (configuration not stated) do in these assays?
gsp antag: 50µM*; RXFP1 agonist: 1%; gsp agonist: -22%; pAkt inh: inactive; RXFP1 antagonist: 1

How did Cn1cc(C(=O)C(=O)NC2CCCCC2)c2ccccc21 do in these assays?
gsp antag: 50µM*; RXFP1 agonist: 6%; gsp agonist: 26%; pAkt inh: inactive; RXFP1 antagonist: 5

Results for O=C(Nc1ccc(-c2cn3ccsc3n2)cc1)C1COc2ccccc2O1 (configuration not stated) ?
gsp antag: 40µM*; RXFP1 agonist: 1%; gsp agonist: -29%; pAkt inh: inactive; RXFP1 antagonist: -24

Results for Cc1ccc(Cl)cc1N1CCN(C(=O)Cn2ccc3ccccc3c2=O)CC1 ?
gsp antag: 25µM*; RXFP1 agonist: 2%; gsp agonist: -6%; pAkt inh: inactive; RXFP1 antagonist: -11

How did O=C(c1ccc(-c2nc3ccccc3s2)o1)N1CCN(c2ccccc2O)CC1 do in these assays?
gsp antag: -32%; RXFP1 agonist: 0%; gsp agonist: -2%[15.4 µM]; pAkt inh: inactive; RXFP1 antagonist: -24

What do the screens show for `O=S(=O)(c1ccc(F)cc1)N1CCC(N2CCCCCC2)CC1`?
gsp antag: 10%; RXFP1 agonist: 1%; gsp agonist: -37%; pAkt inh: inactive; RXFP1 antagonist: -6

Results for COc1ccc2cc(CNCCOCCOCCNCc3ccc4cc(OC)ccc4c3)ccc2c1 ?
gsp antag: 19%; gsp agonist: 3%; pAkt inh: inactive; RXFP1 antagonist: -89*

What do the screens show for `CCCn1nc(C(=O)OCC(=O)c2ccc3c(c2)NC(=O)CO3)c2ccccc2c1=O`?
gsp antag: 6.3µM*; RXFP1 agonist: 3%; gsp agonist: -2%; pAkt inh: inactive; RXFP1 antagonist: -2

Results for CCOC(=O)/C(C#N)=C\c1c(OCC)n(CC)c2ccccc12 ?
gsp antag: 25µM*; RXFP1 agonist: -1%; gsp agonist: -3%[15.4 µM]; pAkt inh: inactive; RXFP1 antagonist: -13

How did COc1cccc(-c2noc(C3CCCN(C(=O)c4ccccc4OC)C3)n2)c1 (configuration not stated) do in these assays?
gsp antag: 35µM*; RXFP1 agonist: 0%; gsp agonist: 0%; pAkt inh: inactive; RXFP1 antagonist: -4

How did COc1ccccc1C1CCCN1Cc1nc(-c2ccc(C)s2)oc1C (configuration not stated) do in these assays?
gsp antag: -5%; RXFP1 agonist: 0%; gsp agonist: 4%[15.4 µM]; pAkt inh: inactive; RXFP1 antagonist: -65*

What do the screens show for `CCOc1ccc2nc(C)cc(Nc3ccccc3OCC)c2c1`?
RXFP1 agonist: 2%

How did C=CCn1c(SCCC(=O)O)nnc1-c1cccs1 do in these assays?
gsp antag: 3%; RXFP1 agonist: 0%; gsp agonist: 2%; pAkt inh: inactive; RXFP1 antagonist: -2

Results for NS(=O)(=O)c1ccc(N2CCCCS2(=O)=O)cc1 ?
RXFP1 antagonist: 25

Results for O=C(COC(=O)CCc1nc2ccccc2s1)NC(=O)NCc1ccco1 ?
gsp antag: 11µM*; RXFP1 agonist: 0%; gsp agonist: 1%[15.4 µM]; pAkt inh: inactive; RXFP1 antagonist: -9

What do the screens show for `COc1ccc(N2C(=O)c3ccccc3NC2c2ccc(OC)c(CSc3ccccn3)c2)cc1` (configuration not stated)?
gsp antag: 8%; RXFP1 agonist: 18%; gsp agonist: inconclusive; pAkt inh: -92%*; RXFP1 antagonist: 13

Results for COc1ccc(NC(=O)CSCC(=O)Nc2ccc(S(=O)(=O)N3CCCCC3)cc2)cc1 ?
gsp antag: -5%; RXFP1 agonist: 1%; gsp agonist: 20%[15.4 µM]; pAkt inh: inactive; RXFP1 antagonist: -64*

How did O=C(CSCc1cnn(-c2ccccc2)c1-n1cccc1)NCc1ccc(F)cc1 do in these assays?
RXFP1 agonist: -3%; RXFP1 antagonist: inconclusive

What do the screens show for `Cc1nn(-c2ccccc2)c(C)c1NC(=O)COc1ccc(Br)cc1Cl`?
gsp antag: 35µM*; RXFP1 agonist: 0%; gsp agonist: -2%[15.4 µM]; pAkt inh: inactive; RXFP1 antagonist: inconclusive

Results for O=C(COc1ncnc2ccccc12)N1CCN(c2ccccc2)CC1 ?
RXFP1 agonist: 5%; gsp agonist: 7%[15.4 µM]; pAkt inh: inactive; RXFP1 antagonist: -1

Results for Cc1ccc(S(=O)(=O)NC(C(=O)Oc2ccc3c(C)c(Cl)c(=O)oc3c2)c2ccccc2)cc1 (configuration not stated) ?
gsp antag: 11%; RXFP1 agonist: 5%; gsp agonist: 14%; pAkt inh: inactive

Results for O=[N+]([O-])c1ccccc1/C=C/C=N/n1c(-c2cc(-c3ccccc3)n[nH]2)n[nH]c1=S ?
gsp antag: -29%; RXFP1 agonist: 1%; gsp agonist: -2%[15.4 µM]; pAkt inh: inactive; RXFP1 antagonist: -69*

What do the screens show for `CCOCC(=O)Nc1ccc(C)c(Cl)c1`?
gsp antag: 17%; RXFP1 agonist: 1%; gsp agonist: -1%; pAkt inh: -129%*; RXFP1 antagonist: -10

What do the screens show for `CN(C)CCCN1c2ccccc2Sc2ccc3ccccc3c21`?
gsp antag: -7%; gsp agonist: 35%; pAkt inh: inactive; RXFP1 antagonist: -63*

What do the screens show for `CN1/C(=C\C(=O)c2ccco2)C(C)(C)c2ccccc21`?
gsp antag: 35µM*; RXFP1 agonist: 0%; gsp agonist: -9%; pAkt inh: inactive; RXFP1 antagonist: -86*

What do the screens show for `CCOC(=O)N1CCN(C(=O)CSCC(=O)Nc2nc(-c3ccc(OC)cc3)cs2)CC1`?
gsp antag: 28µM*; RXFP1 agonist: 0%; gsp agonist: -1%; pAkt inh: inactive; RXFP1 antagonist: -3

What do the screens show for `CCOC(=O)CC1=C(C(=O)OCC)C(c2ccncc2)C(C#N)=C(N)O1` (configuration not stated)?
gsp antag: -8%; RXFP1 agonist: 1%; gsp agonist: 14%; pAkt inh: -116%*; RXFP1 antagonist: -2

How did O=C(NC(=S)Nc1ccccc1)c1ccc(-c2ccccc2)cc1 do in these assays?
gsp antag: 6%; RXFP1 agonist: 2%; gsp agonist: 13%; pAkt inh: inactive; RXFP1 antagonist: 11

How did O=C(NC1CCCC1)c1ccccc1OCc1ccccc1 do in these assays?
gsp antag: -14%; RXFP1 agonist: -2%; gsp agonist: 0%[15.4 µM]; pAkt inh: inactive; RXFP1 antagonist: -82*
